Test [1] has as its system Staphylococcus aureus Sa2 (MRSA, cystic fibrosis isolate). Kind of test: growth reduction vs untreated control (OD550); higher = stronger antibacterial activity. The note with it: 0.1 mM; 24 h. How it is done: (§1)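 Single-dose screen of the MedChem Express Drug Repurposing Library (0.1 mM, 1% DMSO) against planktonic MRSA S. aureus Sa2 (CF isolate) in TSB in 96-well plates, 37 °C aerobic, 24 h. Assays were run in triplicate and repeated twice.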

Test [2] has the same test system. Kind of test: growth reduction vs untreated control (viable cell count); higher = stronger antibacterial activity; extreme values may be limits of the assay. The settings on record: 0.1 mM; 24 h. How it is done: as §1

From the supplement of paper PMC12024424 come the findings set out here.

As for `CCCCCCCCCCCC1=C(O)C(=O)C=C(O)C1=O` [Embelin], the growth reduction in test [1] and in test [2] was 100% throughout.

In the case of `Clc1ccc(C(Cn2ccnc2)OCc2c(Cl)cccc2Cl)c(Cl)c1` (stereo not drawn) [Isoconazole (nitrate)], the growth reduction in test [1] and in test [2] was 100% in each case.

Consider `CC(C)N(CCCCOCC(=O)NS(C)(=O)=O)c1cnc(-c2ccccc2)c(-c2ccccc2)n1` [Selexipag], for which the growth reduction in test [1] and in test [2] was 100% in each case.

As for `O=C(O)CNC(=O)c1nc(Cl)c2ccccc2c1O`, the growth reduction in test [1] and in test [2] was 100% in each case.

In the case of `CC(=C(CCOC(=O)C(C)C)SSC(CCOC(=O)C(C)C)=C(C)N(C=O)Cc1cnc(C)nc1N)N(C=O)Cc1cnc(C)nc1N` (stereo in doubt) [Sulbutiamine], the growth reduction in test [1] and in test [2] was 97% in each case.

As to `O=C(O)c1cc(F)c2nc(N3[C@@H]4CC[C@H]3C[C@@H](OCc3c(-c5ccccc5OC(F)(F)F)noc3C3CC3)C4)sc2c1` [Tropifexor], the growth reduction in test [1] and in test [2] was 100% each time.

As for `CNCc1ccc(C)c(NC(=O)c2ccc(Nc3nc(-c4ccccc4)c4ccccc4n3)cc2)c1`, the growth reduction in test [1] and in test [2] was 100% each time.

In the case of `COc1cc(F)c(F)c(Nc2ccc(I)cc2F)c1NS(=O)(=O)C1(C[C@H](O)CO)CC1` [Refametinib], the growth reduction in test [1] and in test [2] was 100% each time.

Take `CC(=O)O[C@@H]1CC[C@@]2(C)[C@@H](CC[C@]3(C)[C@@H]2C(=O)C=C2[C@@H]4[C@@H](C)[C@H](C)CC[C@]4(C)CC[C@]23C)[C@@]1(C)C(=O)O`: the growth reduction in test [1] and in test [2] was 100% in each case.

On to `C=C(C)[C@@H]1CC[C@]2(C(=O)O)CC[C@]3(C)[C@H](CC[C@@H]4[C@@]5(C)CC[C@H](OC(=O)CC(C)(C)C(=O)O)C(C)(C)[C@@H]5CC[C@]43C)[C@@H]12` [Bevirimat], for which the growth reduction in test [1] amounted to 96.7%; in test [2] it was 100%.

Regarding `CCCCCCCCCCCCCCCCCCOP(=O)([O-])OC1CC[N+](C)(C)CC1` [Perifosine], the growth reduction in test [1] turned out to be 96.9%; in test [2] it was 100%.

Take `Cc1c2c(nn1C)CSCc1cc(n(C)n1)CSc1cc(c3ccccc3c1)OCCCc1c(C(=O)O)n(C)c3c-2c(Cl)ccc13`: the growth reduction in test [1] and in test [2] was 100% throughout.

On to `CC(C)(C)CC(C)(C)c1ccc(OCCOCC[N+](C)(C)Cc2ccccc2)cc1` [Benzethonium chloride], for which the growth reduction in test [1] and in test [2] was 100% each time.

Take `CCOC(=O)C1=C(C)NC(C)=C(C(=O)OC)C1c1cccc(Cl)c1Cl` (stereo not drawn) [Felodipine]: the growth reduction in test [1] and in test [2] was 100% in each case.
